About 8,600 (12%) of roughly 69,000 compounds showed an effect of 50% or more. The list comes from a sample in which strong results are over-represented; it also holds similar structures and randomly drawn compounds.
Test system: Plasmodium berghei
Assay: Screen against P. berghei liver stage (PbLuc), transformed with Luciferase, at 10uM
Format: functional, HepG2
Settings: tested at 10 uM

Point of comparison: O=C(NC1CCN(c2ccccc2OC(F)F)C1)c1c[nH]nn1 (stereo not given), INHIBITION -39.7%. Against it:
- Cc1ccc(C(=O)N(C)Cc2cc(C)on2)cn1 — higher, 21.5%
- N#Cc1ccccc1N1CCCN(C(=O)CCc2ccco2)CC1 — higher, -2.53%
- CSCC(=O)N[C@H]1CC[C@H](Nc2nccc(-c3cccnc3)n2)C1 — higher, 49.7%
- CN1CCc2[nH]nc(C(=O)N3CCCC4(CC3)CNC(=O)O4)c2C1 (stereo not given) — higher, 46.1%
- CN1CCc2[nH]nc(C(=O)N3CCC4(CN(C)C(=O)O4)C3)c2C1 (stereo not given) — higher, 48.9%
- CN1CCc2[nH]nc(C(=O)N3CCC4(CCCO4)CC3)c2C1 — higher, 71.2%
- CSCc1cc(C(=O)NC2(C#N)CC2)ccc1F — higher, 32.3%
- CSCc1cc(C(=O)NC2(C#N)CCSC2)ccc1F (stereo not given) — lower, -77.6%
- N#CC1(NC(=O)c2ccc(F)c(Br)c2)CCSC1 (stereo not given) — higher, 51.8%
- Cc1nn(C)c(C)c1C(=O)N1CCOCC1CC(=O)c1ccco1 (stereo not given) — higher, 17.4%
- CCOC(=O)C1(O)CCN(C(=O)Nc2ccc(CC)cc2)CC1 — lower, -62.8%
- CN(C)CCN1C(=O)CO[C@@H]2CN(c3ncc(F)cn3)C[C@H]21 — higher, 17.2%
- Cc1cnc(N2C[C@@H]3[C@@H](C2)OCC(=O)N3CCN(C)C)nc1 — higher, 73.3%
- Cc1cnc(N2C[C@@H]3[C@@H](C2)OCC(=O)N3CC2CC2)nc1 — higher, 31.9%
- Cc1nn(C)c(N(C)C)c1CNCc1ccc(Cn2cncn2)cc1 — lower, -56.7%
- O=C(O)c1cccnc1CN1CCCCC1CCc1cccc(O)c1 (stereo not given) — higher, 41.2%
- O=C(O)c1cccnc1CN1CCCCC1CCc1ccccn1 (stereo not given) — higher, 37.6%
- O=C(O)c1cccnc1CN1CCCC1CCc1ccccc1 (stereo not given) — higher, 51.2%
- CCOCC1CN(S(=O)(=O)c2cccc(C)c2)Cc2nccn2C1 (stereo not given) — higher, 13.1%
- CCC(C(=O)N(C)Cc1cc(-c2ccccc2)n[nH]1)n1cccn1 (stereo not given) — higher, 5.11%
- Cn1ccnc1N1CCN(C(=O)Cc2ccc(Cl)cc2)CC1 — higher, -17.2%
- OC1(CNCCN2CCc3ccccc32)CNCCOC1 (stereo not given) — higher, 36.1%
- OC1(CNCCSc2ccccn2)CNCCOC1 (stereo not given) — higher, 67.2%
- OC1(CNCCSc2ccccn2)CCCNC1 (stereo not given) — higher, 38.3%
- Cc1ccccc1C(=O)N1CCOCC1CN(C)C (stereo not given) — higher, 1.06%
- O=C(Nc1cccnc1)NC1CCN(c2ccccc2OC(F)F)C1 (stereo not given) — higher, 56.6%
- COc1ccccc1N1CCC(NCc2c(C)noc2C)C1 (stereo not given) — higher, 1.94%
- O=C1C(Nc2ncccn2)CCN1c1ccccc1OC(F)F (stereo not given) — higher, -10.7%
- O=C(Nc1ccccn1)NC1CCN(c2ccccc2OC(F)F)C1 (stereo not given) — higher, 67.8%
- O=C(NC1CCN(c2ccccc2OC(F)F)C1)c1cccnc1 (stereo not given) — higher, 27.5%
- O=C(Nc1cn[nH]c1)NC1CCN(c2ccccc2OC(F)F)C1 (stereo not given) — higher, 29.8%
- Cc1noc(C)c1CNC1CCN(c2ccccc2OC(F)F)C1 (stereo not given) — higher, 67.4%
- COc1ccccc1N1CCCC(NC(=O)Nc2cccnc2)C1 (stereo not given) — higher, 10.7%
- Cc1c(CNC2CCN(c3ccccc3OC(F)F)C2)cnn1C (stereo not given) — higher, 5.64%
- N#Cc1nccnc1NC1CCN(c2ccccc2OC(F)F)C1 (stereo not given) — higher, 36.5%
- O=C(Nc1ccncc1)NC1CCN(c2ccccc2OC(F)F)C1 (stereo not given) — higher, 79%
- CCn1cc(S(=O)(=O)NCc2ccnc(-n3ccnc3)c2)cn1 — higher, -0.85%
- CN(Cc1cnn(C)c1)CC(O)c1ccc2c(c1)OCO2 (stereo not given) — higher, 46.6%
- Cn1nc(C(=O)NCCc2ccc(OC3CCCC3)cc2)ccc1=O — higher, 35.5%
- Cc1nn(C)c2cn(CC(=O)NC3CCSCC3)nc12 — higher, 19.8%
- CCN(C(=O)c1ccc2nnc(C3CCN(CCOC)C3)n2c1)C(C)C (stereo not given) — higher, 34%
- CC(C)[C@H](NC(=O)N1CCC(Cc2ccccc2)CC1)C(=O)O — higher, 31.3%
- O=C(NCC1CCCO1)c1ccc(S(=O)(=O)NCCc2cn[nH]c2)cc1 (stereo not given) — higher, -17.5%
- CC(C)N1CCCCC1c1cc(CO)[nH]n1 (stereo not given) — higher, -8.24%
- CCc1nnc(CN2CCCC(Cn3nc(C)nc3C)C2)o1 (stereo not given) — higher, 44.9%
- COc1ccc(S(=O)(=O)NCCC(=O)NCc2ccoc2)cc1OC — higher, 3.77%
- O=C(CCc1ccsc1)NCC1CCN(C2CC2)C1 (stereo not given) — higher, 22.8%
- C1CC(CN2CC[C@@H]3O[C@@H](c4nnc(C5CC5)o4)C[C@H]3C2)CCO1 — higher, 14.5%
- CN1CCOCC2(CCCN(C(=O)c3cnccn3)C2)C1 (stereo not given) — higher, 18.3%
- CCN(CCO)Cc1ccc(Br)c2cccnc12 — higher, 7.07%
- O=C(c1ccccn1)N1CCc2c(nc(N3CCCC3)[nH]c2=O)C1 — higher, 50%
- O=C(c1ccccn1)N1CCc2c(nc(-c3ccncc3)[nH]c2=O)C1 — higher, -12.1%
- O=C(c1cc[nH]n1)N1CCc2c(nc(N3CCCCC3)[nH]c2=O)C1 — higher, 3.91%
- CCCc1nnc(N2CCN(c3ccccc3Cl)CC2)o1 — higher, -15.3%
- CN(C)CC(C)(C)Cn1cnc(-c2ccccc2)c1-c1ncc[nH]1 — higher, 18.8%
- CN(c1ccc(CNc2c(Cl)cccc2C#N)cc1)S(C)(=O)=O — higher, 36.9%
- CS(=O)(=O)N1CCC(CNc2c(Cl)cccc2C#N)CC1 — higher, 19.7%
- CCS(=O)(=O)c1ccc(CNc2c(Cl)cccc2C#N)cc1 — higher, 74.9%
- CNC(=O)COc1ccc(CNc2c(Cl)cccc2C#N)cc1 — higher, 60.1%
- CN(C)C(=O)c1ccc(CNc2c(Cl)cccc2C#N)cc1 — higher, 45.2%
- CNC(=O)COc1ccc(CNCc2cc(F)ccc2F)cc1 — higher, -4.12%
- CCC(=O)Nc1nnc(CCOc2ccccc2)s1 — higher, -17.2%
- Cc1nc(CN2CCC(c3ccnn3CCO)CC2)oc1C — higher, -12.2%
- CN(C)C(=O)CN(C)C(=O)c1csc(Br)c1 — higher, -13.2%
- CN(C)c1ccc(CC2CCCN(c3cnccn3)C2)nn1 (stereo not given) — higher, -14.2%
- OC(CNC1CCSCC1)c1cccc(OCc2ccccc2)c1 (stereo not given) — higher, 44.5%
- Cc1nc(CN(C)C(=O)Nc2cccc(C)c2C)no1 — higher, 28.1%
- N#Cc1ccc(OC2CCN(C(=O)Cc3cccs3)CC2)nc1 — higher, 65.7%
- CN1CCCC(C(=O)N2CCC(Oc3ncccn3)CC2)C1 (stereo not given) — higher, 30.5%
- N#Cc1ccc(OC2CCN(C(=O)c3ccc4c(c3)OCO4)CC2)nc1 — higher, 40.9%
- COc1ccc(OC2CCN(C(=O)c3cnc(C)s3)CC2)cc1 — higher, 30.8%
- N#Cc1ccc(OC2CCN(C(=O)c3ccccc3Cl)CC2)nc1 — higher, 7.44%
- COc1cccc(OC2CN(C(=O)C3CCCN(C(=O)N(C)C)C3)C2)c1 (stereo not given) — higher, 42.6%
- COc1ccc(OC2CCN(C(=O)c3ccc(C(C)=O)s3)CC2)cc1 — higher, 71.5%
- N#Cc1ccc(C(=O)N2CCC(Oc3ccc(C#N)cn3)CC2)cc1 — higher, 32.2%
- N#Cc1ccc(OC2CCN(C(=O)c3cncc(Br)c3)CC2)nc1 — higher, 54.5%
- N#Cc1ccc(OC2CCN(C(=O)c3ccc(Br)o3)CC2)nc1 — higher, -0.532%
- CC(=O)c1ccc(C(=O)N2CCC(c3cc(O)nc(C)n3)CC2)s1 — higher, 8.24%
- COc1ccc(OC2CCN(C(=O)C3CCCN(C)C3)CC2)cc1 (stereo not given) — higher, 67.5%

From ChEMBL document CHEMBL4513216, “Probing the Open Global Health Chemical Diversity Library for Multistage-Active Starting Points for Next-Generation Antimalarials” (ACS Infect Dis, 2020)
